Laboratory results as given in paper PMC13541613, “GHT-SELEX demonstrates unexpectedly high intrinsic sequence specificity and complex DNA binding of many human transcription factors”.

Tests used:
Assay in all cases: HT-SELEX; 20 mM HEPES pH 7, 140 mM KCl, 5 mM NaCl, 1 mM K2HPO4, 2 mM MgSO4, 100 uM EGTA, ZnSO4, 0.1% Tween20; room temperature, 1 h; high values mean tight binding
Conditions in all cases: protein: ivt; tags: eGFP (N-terminal); dsDNA, one strand shown
ZNF721 full-length = ZNF721 full-length (Homo sapiens, UniProt Q8TF20-2 1-923)
Method in brief: (§1)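 Tagged transcription factor, expressed in HEK293 lysate or cell-free extract as a full-length protein or DNA-binding-domain fragment, was held on beads. It bound a randomized 40-base DNA library during 1 h at room temperature in low-stringency HEPES/KCl buffer with Tween20. Eluted DNA went through successive PCR cycles and Illumina sequencing of ~3 million 60 bp reads per sample. A higher relative k-mer count in the selected reads denotes tighter binding.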

ZNF721 DBD1 = ZNF721 DBD1 (Homo sapiens, UniProt Q8TF20-2 29-461)
Method in brief: as §1

ZNF721 DBD2 = ZNF721 DBD2 (Homo sapiens, UniProt Q8TF20-2 395-923)
Method in brief: as §1

ZNF721 full-length, sequence (Q8TF20 other isoform, or with tags, fused parts or gaps): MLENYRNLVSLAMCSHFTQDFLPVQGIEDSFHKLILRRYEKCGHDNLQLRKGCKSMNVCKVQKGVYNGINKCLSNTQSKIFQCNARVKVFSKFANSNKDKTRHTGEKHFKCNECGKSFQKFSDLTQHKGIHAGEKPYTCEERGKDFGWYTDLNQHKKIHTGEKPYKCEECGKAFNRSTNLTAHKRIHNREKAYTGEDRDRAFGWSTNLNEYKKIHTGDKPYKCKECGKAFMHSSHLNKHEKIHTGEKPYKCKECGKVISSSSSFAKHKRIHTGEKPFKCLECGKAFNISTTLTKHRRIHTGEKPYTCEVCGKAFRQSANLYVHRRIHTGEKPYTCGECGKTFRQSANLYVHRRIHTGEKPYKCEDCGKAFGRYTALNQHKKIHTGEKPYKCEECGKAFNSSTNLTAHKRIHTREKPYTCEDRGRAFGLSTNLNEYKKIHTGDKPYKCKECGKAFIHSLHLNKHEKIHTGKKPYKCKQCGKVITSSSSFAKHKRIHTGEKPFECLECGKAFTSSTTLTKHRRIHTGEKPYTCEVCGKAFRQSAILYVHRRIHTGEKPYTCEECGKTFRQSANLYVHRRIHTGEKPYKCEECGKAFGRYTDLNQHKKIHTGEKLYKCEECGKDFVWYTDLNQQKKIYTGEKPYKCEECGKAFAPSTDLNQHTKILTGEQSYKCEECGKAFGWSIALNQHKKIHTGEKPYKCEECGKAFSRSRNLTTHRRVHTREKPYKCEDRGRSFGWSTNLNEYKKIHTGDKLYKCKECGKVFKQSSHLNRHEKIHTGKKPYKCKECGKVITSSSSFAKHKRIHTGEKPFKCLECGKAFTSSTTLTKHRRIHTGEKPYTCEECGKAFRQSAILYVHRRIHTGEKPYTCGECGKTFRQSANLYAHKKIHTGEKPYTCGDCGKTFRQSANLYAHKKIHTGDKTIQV
ZNF721 DBD2, sequence (Q8TF20 383-911): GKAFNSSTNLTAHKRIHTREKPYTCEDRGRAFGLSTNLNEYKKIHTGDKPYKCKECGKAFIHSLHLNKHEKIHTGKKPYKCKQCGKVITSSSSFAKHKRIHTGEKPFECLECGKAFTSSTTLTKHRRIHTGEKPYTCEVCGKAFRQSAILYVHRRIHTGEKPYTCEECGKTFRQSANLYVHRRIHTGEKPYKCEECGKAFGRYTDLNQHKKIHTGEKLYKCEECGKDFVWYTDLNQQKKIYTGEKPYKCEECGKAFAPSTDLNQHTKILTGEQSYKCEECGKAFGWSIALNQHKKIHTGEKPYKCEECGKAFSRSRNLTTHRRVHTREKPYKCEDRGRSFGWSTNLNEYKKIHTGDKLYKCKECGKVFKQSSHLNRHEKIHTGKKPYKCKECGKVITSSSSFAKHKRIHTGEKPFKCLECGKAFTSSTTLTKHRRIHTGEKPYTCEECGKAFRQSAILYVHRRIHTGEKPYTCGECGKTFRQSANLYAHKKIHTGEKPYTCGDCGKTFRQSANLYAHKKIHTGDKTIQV
ZNF721 DBD1, sequence (Q8TF20 17-449): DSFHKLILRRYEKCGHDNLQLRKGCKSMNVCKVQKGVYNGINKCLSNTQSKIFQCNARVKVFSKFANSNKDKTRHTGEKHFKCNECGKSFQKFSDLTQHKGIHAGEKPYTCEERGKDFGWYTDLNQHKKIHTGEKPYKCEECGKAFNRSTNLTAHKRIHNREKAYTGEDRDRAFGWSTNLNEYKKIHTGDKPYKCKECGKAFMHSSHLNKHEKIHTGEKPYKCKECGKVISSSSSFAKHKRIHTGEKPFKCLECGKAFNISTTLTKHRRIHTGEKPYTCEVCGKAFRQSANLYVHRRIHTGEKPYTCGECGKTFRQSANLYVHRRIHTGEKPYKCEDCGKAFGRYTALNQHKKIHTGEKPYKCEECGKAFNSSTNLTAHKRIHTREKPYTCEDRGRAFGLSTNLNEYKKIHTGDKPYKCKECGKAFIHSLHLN

Sequence | binding signal (ZNF721 full-length) [relative 10-mer count] | binding signal (ZNF721 DBD1) [relative 10-mer count] | binding signal (ZNF721 DBD2) [relative 10-mer count]
CCCGCCACCC | 0.304 | 0.0125 | 0.00252
CCCCCACCCA | 0.256 | 0.00931 | 0.00348
GCCCCCCACC | 0.171 | 0.00693 | 0.00455
CCGCCCTCCC | 0.148 | 0.00642 | 0.00252
ACCCCACACC | 0.14 | 0.00436 | 0.00276
CCCTCTCCCC | 0.11 | 0.00564 | 0.00228
CAAAAAAAGC | 0.202 | 0.0258 | 0.0675
CCCCCCCCGC | 0.151 | 0.00399 | 0.0024
ACCTCCCCAC | 0.108 | 0.00422 | 0.0036
AAAAAAAGGT | 0.117 | 0.00583 | 0.0857
AGCAGTACCA | 0.118 | 0.0341 | 0.0533
ACCCTCCACC | 0.127 | 0.00482 | 0.00707
CCCCACCCTC | 0.21 | 0.00986 | 0.00599
CCCTCCCTCC | 0.178 | 0.0107 | 0.0211
CGCCCCTCCC | 0.158 | 0.00605 | 0.00336
AAACAAGCAG | 0.212 | 0.00908 | 0.149
AGAAAGAAGC | 0.136 | 0.0675 | 0.00216
CTTTTTTTTA | 0.14 | 0.0207 | 0.0588
CCCCTCCCGC | 0.137 | 0.00665 | 0.00635
CCATCCCCCC | 0.155 | 0.00592 | 0.0036
GCCCCCCCAC | 0.112 | 0.0055 | 0.00803
CCCCAACACC | 0.114 | 0.00417 | 0.00324
CCCCACCACC | 0.447 | 0.0213 | 0.00767
CCTCCCGCCC | 0.161 | 0.00656 | 0.00264
CCCACCACCA | 0.199 | 0.00784 | 0.00599

Sequence | binding signal (ZNF721 full-length) [relative 10-mer count] | binding signal (ZNF721 DBD1) [relative 10-mer count] | binding signal (ZNF721 DBD2) [relative 10-mer count]
CCCCCCATCC | 0.15 | 0.00509 | 0.00419
CCCAACCCCA | 0.132 | 0.00459 | 0.00372
CCCCTCTCCC | 0.107 | 0.00454 | 0.00204
CCCTCCGCCC | 0.192 | 0.00936 | 0.00491
AGGGTATCCA | 0.133 | 0.00858 | 0.224
CCCCCACGCC | 0.181 | 0.00688 | 0.00419
CCAACCACCC | 0.175 | 0.00624 | 0.00312
CCCGTCCCCC | 0.187 | 0.00771 | 0.0018
CCACCGTCCC | 0.112 | 0.00491 | 0.00467
AGCATATCCA | 0.107 | 0.0108 | 0.102
ACCCCACCCT | 0.104 | 0.005 | 0.00372
AAGCTATCCC | 0.172 | 0.105 | 0.0012
AGGGTGGGGG | 0.202 | 0.0102 | 0.00563
CACACCCCAC | 0.123 | 0.00394 | 0.00419
CCCCCCCACG | 0.116 | 0.00399 | 0.00443
CCACCTCCCC | 0.278 | 0.0134 | 0.00336
GCCACCCCAC | 0.129 | 0.00472 | 0.00491
ACGAAAAAAA | 0.107 | 0.0146 | 0.0612
CACAAAAAAG | 0.102 | 0.00853 | 0.0405
GCAGCATACC | 0.151 | 0.00147 | 0.158
CAAAAAAAAG | 0.269 | 0.0321 | 0.108
CCCCGCCCCC | 0.297 | 0.0122 | 0.00228
AGGAAAAAAG | 0.114 | 0.0333 | 0.0182
CCTCCCCCCG | 0.143 | 0.00541 | 0.00348
CATCCCACCC | 0.138 | 0.00527 | 0.00563

Sequence | binding signal (ZNF721 full-length) [relative 10-mer count] | binding signal (ZNF721 DBD1) [relative 10-mer count] | binding signal (ZNF721 DBD2) [relative 10-mer count]
ATGGGGTGGG | 0.125 | 0.00477 | 0.00551
CCCCCGCCAC | 0.176 | 0.00679 | 0.0036
CCCCCCGACC | 0.147 | 0.00482 | 0.00288
AAAAGGCATA | 0.133 | 0.00161 | 0.116
CCCCTTCCCC | 0.162 | 0.00702 | 0.00192
CTCCCCCCCC | 0.158 | 0.00761 | 0.003
CAACCCCCCC | 0.131 | 0.00431 | 0.00252
CGCCCCCCGC | 0.12 | 0.00472 | 0.00384
CGCCACCCCC | 0.212 | 0.00706 | 0.0024
ACCCACCCCC | 0.265 | 0.0111 | 0.00252
CGCCCCCCTC | 0.116 | 0.00422 | 0.00204
GCCACCACCC | 0.106 | 0.00413 | 0.00204
AAAACAGTAT | 0.105 | 0.00124 | 0.155
ACCCACCCGC | 0.102 | 0.00316 | 0.00276
AAAAAAAAAA | 0.186 | 0.0189 | 0.0538
AAAAAAAAAG | 0.384 | 0.0474 | 0.0982
AAACAGCGTA | 0.378 | 0.00115 | 0.468
CCGAAAAAAA | 0.115 | 0.0118 | 0.0585
CAAAAAAAAC | 0.123 | 0.00243 | 0.0838
CGCCCCACCA | 0.117 | 0.00362 | 0.00312
CCCACCACGC | 0.108 | 0.00408 | 0.00539
AGTGTCTCCA | 0.147 | 0.0423 | 0.282
CCACCCTCCA | 0.123 | 0.00587 | 0.00815
CCCGACCCCC | 0.178 | 0.00628 | 0.00144
